This is an account of results in PubChem BioAssay (Tox21).

Values joined by “and” are separate entries in the source; they are usually repeats but may differ in a detail not shown here. Identical values can stand only once. Records with an inconclusive call do not appear. Where a structure was tested more than once in an assay, its records may differ in their call. Active and inactive are the calls of the source. Unless noted, the call rests on the fitted dose curve.

A short description of experiment [1]: qHTS assay to identify small molecule agonists of the endoplasmic reticulum stress response signaling pathway (AID 1159516; active means well fitted activation curve with a large enough effect in the signal ratio in the repeat runs, not every such curve was filed as active; the % refers to the signal ratio). Put shortly:
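Fluorescence at 460 and 530 nm (405 nm excitation) reports beta-lactamase from an ER stress response element in HeLa cells treated 5 hr at 37 C.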

The nature of experiment [2]: qHTS assay to identify small molecule agonists of the endoplasmic reticulum stress response signaling pathway - cell viability counter screen (AID 1159517). Further: nearly all actives have a fitted effect of over 50% in size. Further: potency means the concentration at half of the fitted maximal effect. A digest of the protocol:
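Cytotoxicity of test compounds toward ESRE-bla HeLa cells was assessed after 5 hr exposure. The luminescent CellTiter-Glo signal was measured 30 min after reagent addition.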

A short description of experiment [3]: qHTS assay to identify small molecule antagonists of the retinoid-related orphan receptor gamma (ROR-gamma) signaling pathway - cell viability counter screen (AID 1159520; active means well fitted curve in the direction sought with a large enough effect in the repeat runs; an effect the other way counts as inactive or inconclusive; further: nearly all actives have a fitted effect of over 50% in size; further: potency means the concentration at half of the fitted maximal effect). Put shortly:
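Tet-on ROR gamma CHO cells (1,000/well) were plated 4 hr, given compounds in DMSO for 2 hr at 37 C, then induced with 1 uM final doxycycline for 16 hr. Viability was read as ATP by CellTiter-Glo luminescence after 30 min.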
On the technique in general: Quantitative high-throughput screening tests each substance at several concentrations.

Experiment [4] can be described thus: qHTS assay to identify small molecule agonists of the AP-1 signaling pathway - cell viability counter screen (AID 1159525). Further: nearly all actives have a fitted effect of over 55% in size. Further: potency means the concentration at half of the fitted maximal effect. A digest of the protocol:
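Each titration point was normalised to DMSO and tetra n-octyl ammonium bromide controls. The read was Cell Titer Glo luminescence after 30 min at RT, following 5 h compound exposure of ME-180 AP-1-bla cells at 37 °C.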

The nature of experiment [5]: qHTS assay to identify small molecule agonists of the AP-1 signaling pathway (AID 1159526). Further: potency means the concentration at half of the fitted maximal effect.
For experiment [6], the target named is Retinoic acid receptor RXR-alpha (Homo sapiens) (UniProt P19793). The experiment can be described thus: qHTS assay to identify small molecule agonists of the RXR signaling pathway (AID 1159527). Further: nearly all actives have a fitted effect of over 35% in size. Further: potency means the concentration at half of the fitted maximal effect. A digest of the protocol: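 Using 9-cis retinoic acid as the reference agonist, chemicals were tested in HEK 293T cells […] for 16 hr; substrate loading lasted 2 hr at room temperature.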
Chain of Retinoic acid receptor RXR-alpha (Homo sapiens) (P19793 whole entry, looked up): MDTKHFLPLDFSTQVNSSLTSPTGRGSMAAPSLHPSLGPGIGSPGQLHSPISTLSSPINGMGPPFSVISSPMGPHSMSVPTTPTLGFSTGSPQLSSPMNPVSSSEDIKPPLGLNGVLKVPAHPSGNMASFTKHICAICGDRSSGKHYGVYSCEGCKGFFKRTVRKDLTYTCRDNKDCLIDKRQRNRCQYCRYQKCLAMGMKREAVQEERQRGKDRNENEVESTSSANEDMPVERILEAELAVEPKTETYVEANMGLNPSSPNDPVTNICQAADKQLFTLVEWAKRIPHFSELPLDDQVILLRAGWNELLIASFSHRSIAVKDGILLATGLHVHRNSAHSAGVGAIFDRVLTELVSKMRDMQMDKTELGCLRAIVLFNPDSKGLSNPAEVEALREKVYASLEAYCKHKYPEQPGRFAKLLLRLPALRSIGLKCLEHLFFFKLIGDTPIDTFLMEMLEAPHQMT

The nature of experiment [7]: qHTS assay to identify small molecule antagonists of the retinoid acid receptor (RAR) signaling pathway - cell viability counter screen (AID 1159551; active means well fitted curve in the direction sought with a large enough effect in the repeat runs; an effect the other way counts as inactive or inconclusive; further: nearly all actives have a fitted effect of over 35% in size; further: potency means the concentration at half of the fitted maximal effect). Put shortly:
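In this counter screen, the RARE-luciferase line C3RL4 was exposed for 6 h at 37 C and 5% CO2 to compounds with retinol at 1 uM final. Cellular ATP, read by luminescence, served as the viability measure.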

The target in experiment [8] is Nuclear receptor ROR-gamma (Homo sapiens) (UniProt P51449). The experiment can be described thus: qHTS assay to identify small molecule antagonists of the retinoid-related orphan receptor gamma (ROR-gamma) signaling pathway (AID 1159521; active means well fitted curve in the direction sought with a large enough effect in the repeat runs; an effect the other way counts as inactive or inconclusive; further: nearly all actives have a fitted effect of over 50% in size; further: potency means the concentration at half of the fitted maximal effect). A digest of the protocol: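 Test compounds were applied to Tet-on RORγ CHO cells 2 h ahead of doxycycline hyclate (1 uM final). Luciferase reporter activity was quantified by luminescence after 16 h at 37 C and 5% CO2.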

Experiment [9] can be described thus: qHTS assay to identify small molecule agonists of the RXR signaling pathway - cell viability counter screen (AID 1159529; active means well fitted curve in the direction sought with a large enough effect in the repeat runs; an effect the other way counts as inactive or inconclusive; further: nearly all actives have a fitted effect of over 50% in size; further: potency means the concentration at half of the fitted maximal effect). A digest of the protocol:
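Compounds dissolved in DMSO were pinned onto HEK 293T cells carrying a beta-lactamase reporter under RXR-alpha control and incubated 16 hr. Cytotoxicity was then quantified by CellTiter-Glo luminescence.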

Experiment [10] in a line: qHTS assay to identify small molecule antagonists of the retinoic acid receptor (RAR) signaling pathway (AID 1159552; active means well fitted curve in the direction sought with a large enough effect in the repeat runs; an effect the other way counts as inactive or inconclusive; further: nearly all actives have a fitted effect of over 50% in size; further: potency means the concentration at half of the fitted maximal effect). Put shortly:
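Test chemicals and DMSO controls were pin-transferred onto C3RL4 cells a day after seeding; retinol (1 uM final) followed at once. Luminescent reporter output was quantified after 6 hr of co-incubation and 30 min with detection reagent.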

`O=C(O)COc1ccc(Cl)cc1Cl`: the compound was called inactive in experiment [1]. In addition, the Potency result in experiment [2], in [3], in experiment [4], in [5], in experiment [6] and in experiment [7] was “inactive” in each case.
For the compound `C[C@]12CCC(=O)C=C1CC[C@@H]1[C@@H]2CC[C@]2(C)C(=O)CC[C@@H]12`, the Potency result in experiment [2], in [3], in experiment [4], in experiment [5], in [6] and in [9] was “inactive” in each case. The Potency entry in experiment [7] is “inactive”. Moreover, the Potency is 23.9 µM (active) and inactive in experiment [8]; 47.7 µM (active) and inactive in [10].
In the case of `CCCCCCCCCCCC(=O)O`, the outcome in experiment [1] was inactive. The Potency result in experiment [2], in experiment [4], in experiment [5], in experiment [7] and in [10] was “inactive” throughout. In addition, the Potency in [6] was 55.1 µM (active) and 63 µM (active).
For the compound `CCCCCCCCCCCCOS(=O)(=O)O`, the result in [1] was inactive. Further, the Potency entry in experiment [2], in experiment [3], in experiment [5], in [6] and in experiment [7] was “inactive” throughout. Besides, the Potency in experiment [4] is 55 µM (active) and inactive; in [9] it was 34.7 µM (active) and 21.9 µM (active) and inactive.
`Nc1ccc(-c2ccc(N)cc2)cc1`: the Potency result in experiment [2], in experiment [3], in experiment [8], in [4], in experiment [5] and in experiment [6] was “inactive” each time. The Potency entry in [9], in experiment [7] and in [10] was “inactive” each time.
On to `Nc1ccccc1`, for which, in experiment [1], the outcome was inactive. Besides, the Potency result in [2], in experiment [8], in [4], in [5], in experiment [6] and in experiment [7] was “inactive” each time.
With `CCn1cc[n+](C)c1C`, the Potency result in experiment [2], in [3], in [8], in [4], in experiment [5] and in experiment [6] was “inactive” each time. Besides, the Potency result in [7] and in experiment [10] was “inactive” throughout.
Turning to `CCCCCCn1cc[n+](C)c1`, the Potency entry in experiment [2], in experiment [3], in [8], in experiment [4], in experiment [5] and in [6] was “inactive” throughout. In addition, in experiment [7], the Potency entry was “inactive”.
For `COP(=O)(OC)C(O)C(Cl)(Cl)Cl` (stereo unspecified), the compound was classed as inactive in [1]. Also, the Potency entry in experiment [2], in [8], in experiment [4], in [5], in [6] and in experiment [9] was “inactive” throughout. Further, the Potency result in experiment [7] and in [10] was “inactive” in each case.
As for `CCCCCCCCCCCCCC[P+](CCCCCC)(CCCCCC)CCCCCC`, the call in [1] was inactive. Moreover, the Potency is 31 µM (active) and 27.8 µM (active) and inactive in experiment [2]; 9.73 µM (active) and 19.5 µM (active) in experiment [3]; 11 µM (active) and 19.7 µM (active) and inactive in [4]; 27.4 µM (active) and 27.5 µM (active) and inactive in [7]. The Potency entry in experiment [5] is “inactive”.
As for `CC[n+]1ccccc1`, the Potency result in experiment [2], in experiment [3], in [4], in experiment [5] and in experiment [6] was “inactive” each time. Moreover, the Potency result was “inactive and 1.71 µM (active)” in [8]; “inactive and 54 µM (active)” in experiment [7].
With `C1CCC(NC2CCCCC2)CC1`, the Potency entry in experiment [2], in [3], in experiment [8], in [4], in experiment [5] and in experiment [6] was “inactive” throughout. Also, the Potency entry in experiment [9], in [7] and in experiment [10] was “inactive” each time.
As to `CCCC[n+]1ccccc1`, the Potency entry in [2], in experiment [3], in experiment [8], in experiment [4], in [5] and in experiment [6] was “inactive” each time. Moreover, the Potency result in [9] and in [7] was “inactive” in each case.
For the compound `O=C(O)C(Cl)Cl`, in [1], the compound was classed as inactive. The Potency result in experiment [2], in [3], in experiment [8], in [4], in [5] and in experiment [7] was “inactive” in each case. In experiment [6], the Potency result was “inactive and 3.09 µM (active)”.
With `CCCCCC[n+]1ccccc1`, the Potency result in experiment [2], in [3], in experiment [8], in experiment [4], in experiment [5] and in [6] was “inactive” in each case. The Potency result in [7] was “inactive”.
As for `CN(C)[C@@H]1C(=O)C(C(N)=O)=C(O)[C@@]2(O)C(=O)C3=C(O)c4c(O)cccc4[C@@](C)(O)[C@H]3[C@H](O)[C@@H]12`, in experiment [1], the compound was called inactive. The Potency result in experiment [2], in experiment [4], in [5], in experiment [6] and in experiment [7] was “inactive” in each case.
Regarding `CCCCCCCCCCCCn1cc[n+](C)c1`, the compound was classed as inactive in experiment [1]. Moreover, the Potency in experiment [4] is 49.4 µM (active) and inactive; in experiment [5], “inactive and 43.4 µM (active)”; in [7] it was 49 µM (active) and inactive. Further, the Potency result in [6] was “inactive”.
As to `COCC(=O)N(c1c(C)cccc1C)C(C)C(=O)OC` (stereo unspecified), the outcome in [1] was inactive. In addition, the Potency result in experiment [2], in experiment [3], in [8], in experiment [4], in experiment [5] and in experiment [6] was “inactive” each time. Moreover, the Potency result in experiment [9], in experiment [7] and in [10] was “inactive” in each case.
In the case of `CCNc1nc(Cl)nc(NCC)n1`, the call in experiment [1] was inactive. Also, the Potency entry in experiment [2], in experiment [3], in experiment [4], in experiment [5], in [7] and in experiment [10] was “inactive” each time. In addition, the Potency in experiment [8] was 48.8 µM (active) and inactive; in experiment [6] it was “inactive and 12.2 µM (active)”.
Consider `Oc1cccc2cccnc12`, for which the compound was classed as inactive in [1]. Further, the Potency in [2] was 780 nM (active) and 155 nM (active); in [8], 774 nM (active) and 864 nM (active) and inactive; in [4] it was 1.23 µM (active) and inactive; in [7] it was “inactive and 7.7 µM (active)”. The Potency result in [5] and in [6] was “inactive” each time.
On to `O=[N+]([O-])c1ccccc1O`, for which the compound was classed as inactive in [1]. The Potency result in [2], in experiment [8], in [4], in experiment [5], in experiment [6] and in [7] was “inactive” each time. The Potency entry in experiment [10] is “inactive”.
On to `CCC[N+]1(C)CCCCC1`, for which the Potency entry in experiment [2], in experiment [3], in experiment [8], in experiment [4], in [5] and in experiment [6] was “inactive” in each case. Also, the Potency entry in experiment [9] and in [7] was “inactive” throughout.
Consider `CC[N+]1(C)CCCC1`, for which the call in [1] was inactive. Also, the Potency entry in experiment [2], in experiment [8], in experiment [4], in experiment [5], in experiment [6] and in [9] was “inactive” each time. For the same compound, the Potency result in experiment [7] is “inactive”.
As to `CCCCCCCCCCCCCCCCn1cc[n+](C)c1`, the compound was called inactive in [1]. Moreover, the Potency entry in experiment [3] is “inactive and 61.7 µM (active) and 30.7 µM (active)”; in [4], “inactive and 21.9 µM (active)”; in [7], “inactive and 61.7 µM (active) and 43.4 µM (active)”; in experiment [10], “inactive and 27.6 µM (active) and 13.7 µM (active)”. For the same compound, the Potency result in experiment [5] and in [6] was “inactive” each time.
As for `O=C(O)C(Cl)(Cl)Cl`, the result in experiment [1] was inactive. Also, the Potency result in [2], in experiment [3], in experiment [8], in experiment [4], in experiment [5] and in experiment [6] was “inactive” throughout. The Potency entry in [7] and in experiment [10] was “inactive” each time.
Take `C=CCOC(Cn1ccnc1)c1ccc(Cl)cc1Cl` (stereo unspecified): the Potency entry in experiment [2], in experiment [3], in experiment [4], in experiment [6] and in experiment [7] was “inactive” throughout. In [8], the Potency is 21.8 µM (active) and 29.8 µM (active).
As to `Cc1cc(Cl)ccc1OCC(=O)O`, in [1], the result was inactive. Also, the Potency entry in experiment [2], in [8], in experiment [4], in experiment [5], in experiment [6] and in experiment [7] was “inactive” in each case.
On to `CCCCCCCCn1cc[n+](C)c1`, for which the compound was called inactive in experiment [1]. In addition, the Potency entry in experiment [2], in experiment [4], in [5], in [7] and in [10] was “inactive” in each case.
`CCCC[N+]1(C)CCCC1`: the compound was called inactive in [1]. The Potency result in experiment [2], in experiment [8], in experiment [4], in experiment [5], in experiment [6] and in experiment [7] was “inactive” in each case.
Regarding `CCCn1cc[n+](C)c1`, in experiment [1], the result was inactive. In addition, the Potency entry in [2], in [8], in experiment [4], in [5], in [6] and in [7] was “inactive” throughout.
